The results in this text go back to PubChem BioAssay.

The structures appear in SMILES notation. The source made the active and inactive calls.

In assay [1] the test system is Human papillomavirus type 1a protein E7 (residues 44-93). The experiment in a line: small molecules binding HPV E7 44-93 – biochemical, small-molecule microarray, residues 44-93, 635 nm fluorescence, primary screen (AID 1108).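 Also: E7 fragment applied at 1 µg/mL in TBST for 1 h at 4 C; score combines spot fluorescence with its signal to noise ratio.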 The following applies: fluorescence 635 nm, higher = more signal.
The nature of assay [2]: hepatitis C replication reporter changes, two-sided – Huh7 cells, luciferase reporter, HCV replication inhibitor project, primary screen (AID 1109).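 Also: huh7 hepatoma cells harbouring a luciferase neomycin HCV replicon reporter; luciferase luminescence as measure of HCV replicon replication; test concentration not given here.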 As to conditions: Huh7 HCV replicon luciferase reporter, 48 h; higher = more signal. (In general: Reporter assays use an easily measured gene product as a stand-in for the process of interest.)
The target in assay [3] is Left-right determination factor 2 (Homo sapiens) (UniProt O00292). Kind of assay: small molecules binding LEFTY2 protein – biochemical, small-molecule microarray, 635 nm fluorescence scan, primary screen (AID 1110). As to conditions: higher = more signal.
Assay [4] has as its target Calmodulin-1 (Homo sapiens) (UniProt P0DP23). The experiment in a line: small molecules binding calmodulin-1 with EGTA – biochemical, small-molecule microarray, Cy5-labelled CALM1, profiling panel (AID 1111).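 Also: labelled calmodulin applied in Tris saline Tween buffer holding calcium plus EGTA and DTT.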 The following applies: Cy5-CALM1 binding fluorescence, higher = more signal.
The target is the same in assay [5]. The experiment in a line: small molecules binding Ca-loaded calmodulin-1 – biochemical, small-molecule microarray, Cy5-labelled CALM1, plus calcium, artefact control for SMM control-protein annotation, profiling panel (AID 1112).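 Also: score merges spot fluorescence with signal to noise from triplicate slides.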 As to conditions: Cy5-CALM1 binding fluorescence, higher = more signal.
Assay [6] is described as follows: probe aWnt5a binding to arrayed compounds – biochemical, biotinylated probe, 635/667 nm fluorescence, primary screen (AID 1113).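 Also: score merges 667 nm fluorescence intensity with signal-to-noise per printed feature.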 As to conditions: small-molecule microarray, higher = more signal.
Assay [7] is described as follows: probe aShh binding to arrayed compounds – biochemical, biotinylated probe, 635/667 nm fluorescence, primary screen (AID 1114).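 Also: probe is biotin-labelled aShh protein from a stem cell growth factor screen; measures binding of labelled protein to compounds printed on the slide; score merges feature fluorescence at 667 nm with signal-to-noise.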 As to conditions: small-molecule microarray, higher = more signal.
Assay [8] in a line: probe aNog binding to arrayed compounds – biochemical, biotinylated probe, 635/667 nm fluorescence, primary screen (AID 1115).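 Also: probe is biotinylated aNog protein used at 0.15 µg/mL for 1 h at 4 C; z-score combines 667 nm fluorescence of each spot with its signal to noise.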 As to conditions: small-molecule microarray, higher = more signal.
The target in assay [9] is Torsin-1A-interacting protein 1 (Homo sapiens) (UniProt Q5JTV8). Kind of assay: compound microarray binding of lysate hLAP1 – cell lysate, small-molecule microarray, COS7 lysate, 635/667 nm fluorescence, primary screen (AID 1116). The following applies: 635 nm fluorescence, higher = more signal.
In assay [10] the target is Alpha-bungarotoxin (Bungarus multicinctus) (UniProt P60615). The experiment in a line: compounds binding labelled alpha-BTX control protein – biochemical, small-molecule microarray, Alexa647 label, 635/667 nm fluorescence, artefact control for SMM control protein annotation, profiling panel (AID 1117). The following applies: alpha-BTX-A647 binding fluorescence, higher = more signal.

The target in the next assay is Albumin (Bos taurus) (UniProt P02769). Kind of assay: compounds binding labelled BSA control protein – biochemical, small-molecule microarray, Alexa647 label, 635/667 nm fluorescence, artefact control for SMM control protein annotation, profiling panel (AID 1118).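 Also: score merges 667 nm emission intensity and signal-to-noise per printed compound spot.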 The following applies: BSA-A647 binding, fluorescence 635 nm, higher = more signal.
The nature of assay [11]: probe aXIP binding to arrayed compounds – biochemical, NeuroSMM set, 635/667 nm fluorescence, primary screen (AID 1119).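 Also: probe is the protein aXip251-270 applied at 1 µg/mL to compound-printed slides; binding of probe to printed compounds measured as 667 nm fluorescence plus signal to noise.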 As to conditions: small-molecule microarray, higher = more signal, called active from +8 up or from −8 down.
Assay [12] in a line: probe aNOTCH3 binding on compound microarray – biochemical, small-molecule microarray, 635/667 nm fluorescence, primary screen (AID 1120).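 Also: probe is a biotin-tagged antibody raised against NOTCH3 rather than NOTCH3 protein; score merges spot fluorescence near 667 nm with spot signal to noise.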 As to conditions: higher = more signal.
Assay [13] can be described thus: probe aNOTCH2 binding on compound microarray – biochemical, small-molecule microarray, 635/667 nm fluorescence, primary screen (AID 1121).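 Also: score merges feature fluorescence read at 667 nm with its signal to noise.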 As to conditions: higher = more signal.
For assay [14], the target named is Carbonic anhydrase 2 (Homo sapiens) (UniProt P00918). The experiment in a line: compounds binding carbonic anhydrase 2 – biochemical, small-molecule microarray, Alexa647-labelled CAII, profiling panel (AID 1122). As to conditions: CAII-A647 binding fluorescence, higher = more signal.
Assay [15] is described as follows: COS7 lysate on small-molecule microarray, probe aHis, 635 nm (AID 1123).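 Also: z-score combines 667nm fluorescence intensity with signal-to-noise per printed compound spot.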 The following applies: COS7 cell lysate, fluorescence, higher = more signal.
Assay [16] is described as follows: probe aLAP1 signal on lysate-treated microarray – cell lysate, small-molecule microarray, COS7 lysate, primary screen (AID 1124).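 Also: lysate comes from COS7 cells expressing LAP1 and is applied at 0.3 µg/mL; score merges spot fluorescence near 667 nm with signal-to-noise over triplicate slides.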 The following applies: probe aLAP1, fluorescence, higher = more signal.
Another assay concerns Sam68 (KHDRBS1). The experiment in a line: compounds binding KHDRBS1 protein – biochemical, small-molecule microarray, 635 nm fluorescence, primary screen (AID 1125).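 Also: score merges 667 nm channel intensity with signal to noise over triplicate slides.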 As to conditions: higher = more signal.
Assay [17] deals with Chordin-like protein 2 (CHRDL2). Kind of assay: compounds binding chordin-like 2 – biochemical, small-molecule microarray, 635 nm fluorescence, primary screen (AID 1126).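 Also: printed compound slides probed with Chrdl2 protein at 4 µg/mL for 1 h at 4 C; score merges 667 nm emission intensity with signal to noise over three replicate slides.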 As to conditions: fluorescence 635 nm, higher = more signal.
Assay [18] addresses Concanavalin-A (Canavalia ensiformis) (UniProt P02866). The experiment in a line: compounds binding concanavalin A lectin – biochemical, small-molecule microarray, Alexa647 label, 635 nm, artefact control for SMM control protein annotation, primary screen (AID 1127).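 Also: z combines 667 nm emission intensity with signal-to-noise across three replicate slides.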 The following applies: ConA-A647 binding fluorescence, higher = more signal.

Left-right determination factor 2 (Homo sapiens), sequence (O00292 whole entry, looked up): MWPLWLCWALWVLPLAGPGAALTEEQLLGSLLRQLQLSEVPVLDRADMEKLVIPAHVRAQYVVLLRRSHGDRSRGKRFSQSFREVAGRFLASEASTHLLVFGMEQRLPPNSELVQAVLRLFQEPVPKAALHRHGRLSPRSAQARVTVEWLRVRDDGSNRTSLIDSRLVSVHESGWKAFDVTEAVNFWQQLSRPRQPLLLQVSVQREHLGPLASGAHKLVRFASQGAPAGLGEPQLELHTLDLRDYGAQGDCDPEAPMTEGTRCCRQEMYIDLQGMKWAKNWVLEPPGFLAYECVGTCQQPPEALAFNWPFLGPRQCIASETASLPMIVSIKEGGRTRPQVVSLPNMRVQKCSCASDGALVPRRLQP
Torsin-1A-interacting protein 1 (Homo sapiens), sequence (Q5JTV8 whole entry, looked up): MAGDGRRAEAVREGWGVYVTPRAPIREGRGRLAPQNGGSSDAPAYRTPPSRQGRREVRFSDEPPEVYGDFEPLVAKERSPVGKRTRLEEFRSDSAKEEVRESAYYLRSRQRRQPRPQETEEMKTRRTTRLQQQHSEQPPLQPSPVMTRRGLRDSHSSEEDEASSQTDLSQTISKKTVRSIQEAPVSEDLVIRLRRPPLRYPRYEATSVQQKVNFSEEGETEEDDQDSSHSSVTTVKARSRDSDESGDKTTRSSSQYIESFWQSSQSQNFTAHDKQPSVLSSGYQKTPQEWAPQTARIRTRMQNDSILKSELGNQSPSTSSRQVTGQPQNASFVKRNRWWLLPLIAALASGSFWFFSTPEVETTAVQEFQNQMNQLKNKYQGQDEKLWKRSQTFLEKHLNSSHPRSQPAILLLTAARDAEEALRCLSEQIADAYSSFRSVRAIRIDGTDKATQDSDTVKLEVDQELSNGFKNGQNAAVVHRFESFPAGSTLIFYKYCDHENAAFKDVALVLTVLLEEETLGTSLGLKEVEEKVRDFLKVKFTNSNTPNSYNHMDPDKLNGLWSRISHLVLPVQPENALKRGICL
Albumin (Bos taurus), sequence (P02769 whole entry, looked up): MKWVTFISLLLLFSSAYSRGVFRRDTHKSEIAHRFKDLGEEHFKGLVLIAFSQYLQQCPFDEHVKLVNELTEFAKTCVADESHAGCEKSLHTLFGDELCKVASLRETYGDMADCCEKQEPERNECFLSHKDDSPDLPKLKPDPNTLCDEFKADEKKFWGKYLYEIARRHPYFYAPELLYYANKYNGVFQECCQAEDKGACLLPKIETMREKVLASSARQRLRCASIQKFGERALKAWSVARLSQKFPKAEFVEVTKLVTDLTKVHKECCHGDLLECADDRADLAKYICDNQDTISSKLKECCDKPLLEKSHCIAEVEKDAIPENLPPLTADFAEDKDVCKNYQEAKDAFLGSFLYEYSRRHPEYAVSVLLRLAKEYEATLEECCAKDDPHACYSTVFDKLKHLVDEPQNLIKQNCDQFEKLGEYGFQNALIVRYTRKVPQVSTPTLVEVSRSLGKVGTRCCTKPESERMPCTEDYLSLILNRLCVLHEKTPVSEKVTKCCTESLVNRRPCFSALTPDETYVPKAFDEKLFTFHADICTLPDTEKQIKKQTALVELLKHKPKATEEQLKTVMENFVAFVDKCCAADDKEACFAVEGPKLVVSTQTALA
Alpha-bungarotoxin (Bungarus multicinctus), sequence (P60615 whole entry, looked up): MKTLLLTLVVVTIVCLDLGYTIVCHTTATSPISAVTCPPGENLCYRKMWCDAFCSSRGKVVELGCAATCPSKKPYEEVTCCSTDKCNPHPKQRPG
Concanavalin-A (Canavalia ensiformis), sequence (P02866 whole entry, looked up): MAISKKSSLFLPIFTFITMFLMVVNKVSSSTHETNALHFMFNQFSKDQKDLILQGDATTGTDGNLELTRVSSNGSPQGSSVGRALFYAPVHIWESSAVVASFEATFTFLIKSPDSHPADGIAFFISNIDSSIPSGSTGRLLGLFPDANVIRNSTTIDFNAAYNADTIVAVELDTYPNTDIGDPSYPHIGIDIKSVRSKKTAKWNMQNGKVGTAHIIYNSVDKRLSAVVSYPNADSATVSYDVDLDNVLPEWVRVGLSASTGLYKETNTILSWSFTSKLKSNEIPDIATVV

Take `CC(C)(C)N1CC=CC23O[C@@H]4/C=C\CCCOC(=O)C4[C@H]2C(=O)N(CCCCCCO)[C@@H]3C1=O` (stereo not given in full): the composite z-score in [1] is -0.802; in assay [3], -1.03; in assay [4] it was -0.558; in [5], 0.337; in [6] it was -0.0873; in assay [7], 0.0952. Also, the composite z-score in assay [8] was 0.382; in assay [9] it was 1.24; in [10], -1.34; with Albumin (Bos taurus) it was 0.708; in assay [12], -0.284; in assay [13], -0.117. In addition, the composite z-score is 0.938 in assay [14]; 0.185 in assay [15]; 0.495 in [16]; -1.35 with Sam68 (KHDRBS1); -1.25 in [17]; -1.42 in [18]. Further, the z-score in [2] was -0.762. Also, the composite Z-score in assay [11] is -0.617 (inactive).
`[N-]=[N+]=NCc1ccccc1C[C@]1(C(=O)O)COC(c2ccc(OCCCO)cc2)=N1`: the composite z-score in [1] was -0.523; in assay [3] it was -1.47; in assay [4], 0.0347; in [5], 1.01; in assay [6], -0.15; in [7], -0.341. Besides, the composite z-score was -0.277 in [8]; -1.24 in assay [9]; -0.711 in assay [10]; 0.748 with Albumin (Bos taurus); -0.0525 in assay [12]; -0.14 in [13]. Further, the composite z-score is 0.805 in [14]; -0.0577 in [15]; -0.369 in assay [16]; -0.91 with Sam68 (KHDRBS1); -2.26 in assay [17]; -0.927 in [18]. The z-score in [2] was -0.35. Moreover, in [11], the composite Z-score is -0.496 (inactive).
Consider `CC(=O)c1ccc(C(O)C2C=CC3C(=O)N(C)C(=O)C3N2NC(=O)OC(C)(C)C)cc1` (stereo not given), for which the composite z-score was 0.955 in assay [1]; 0.237 in assay [3]; 2.2 in assay [4]; 1.19 in assay [5]; 0.0279 in [6]; 0.207 in assay [7]. In addition, the composite z-score in [8] was found to be 1.7; in [9], 0.486; in [10], 2.12; in the assay with Albumin (Bos taurus), 1; in assay [12], 0.103; in [13], 0.119. For the same compound, the composite z-score in assay [14] was 0.885; in [15], 2.61; in [16] it was 0.366; in the assay on Sam68 (KHDRBS1), 1.29; in assay [17], -0.971; in assay [18] it was 1.17. The same compound yielded a z-score in assay [2] of -0.859. For the same compound, the composite Z-score in [11] is -0.331 (inactive).
Consider `C[C@H]1NC(=O)C([C@@H](C)OCc2ccccc2)NC(=O)[C@@]23C(=O)N[C@@H](Cc4ccccc4)C2[C@H](C)[C@@]2(C)O[C@H]2C3/C=C/C/C=C\CNC1=O` (stereo not given in full), for which the composite z-score in assay [1] was -0.037; in assay [3], 0.39; in assay [4] it was -0.553; in assay [5], -0.854; in assay [6] it was -0.213; in assay [7], -0.0553. The composite z-score is -0.0602 in assay [8]; -0.0194 in [9]; 0.21 in assay [10]; -0.224 with Albumin (Bos taurus); -0.136 in assay [12]; -0.177 in assay [13]. Further, the composite z-score in assay [14] is 0.661; in assay [15], 0.234; in [16] it was -0.0311; in the assay with Sam68 (KHDRBS1), -0.204; in assay [17], 0.601; in assay [18], -0.401. The same compound registered a z-score in assay [2] of -1.52. Further, the composite Z-score in assay [11] was -0.211 (inactive).
In the case of `COCCOC(=O)N1C(=O)[C@@]2(c3cc(C#CCCO)ccc31)[C@H](C(=O)N1CCN(c3ncccn3)CC1)[C@H]1C(=O)O[C@H](c3ccccc3)[C@H](c3ccccc3)N1[C@@H]2c1ccc(O)cc1`, the composite z-score in assay [1] is 0.228; in [3], 0.0272; in [4], -0.444; in assay [5], -0.559; in [6], -0.0179; in assay [7] it was 0.0074. Besides, the composite z-score was 1.01 in [8]; 0.894 in assay [9]; 1.85 in assay [10]; 0.506 with Albumin (Bos taurus); -0.236 in assay [12]; -0.245 in assay [13]. Also, the composite z-score came to 0.244 in assay [14]; 1.4 in assay [15]; 0.298 in assay [16]; 1.29 with Sam68 (KHDRBS1); 0.182 in assay [17]; 0.983 in assay [18]. Also, the z-score in [2] is -1.65. Moreover, the composite Z-score in assay [11] is 0.168 (inactive).
As to `COc1ccc(NC(=O)O[C@H]2[C@H](OC(=O)Nc3ccc4c(c3)OCO4)[C@H](OC(=O)Nc3ccc4c(c3)OCO4)[C@@H](OC)O[C@@H]2CO)cc1`, the composite z-score was 1.08 in [1]; -0.0444 in assay [3]; 0.888 in assay [4]; -0.958 in assay [5]; -0.0643 in [6]; 0.0469 in assay [7]. Also, the composite z-score is -0.147 in assay [8]; 0.94 in assay [9]; 0.425 in [10]; -0.0357 with Albumin (Bos taurus); 0.037 in assay [12]; -0.117 in [13]. In addition, the composite z-score in [14] came out at 0.609; in [15], 1.36; in assay [16] it was 1.16; with Sam68 (KHDRBS1), 1.26; in [17], 0.0872; in assay [18] it was 1.02. In assay [2], this compound yielded a z-score of 0.0346. Moreover, the composite Z-score in assay [11] is -0.102 (inactive).
